Results published in PubChem BioAssay AID540308 (The Scripps Research Institute Molecular Screening Center, 2011).
In all, about 360,000 compounds went through this assay and about 3,500 (0.97%) were called active. The sample holds actives, similar compounds and a random draw of the others, so the mix is not that of the screen.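 The calls were made as follows: active = activation above a per-plate cutoff, the mean activation of sample wells on that plate plus 3 SD (cut at about 8% in these data); inactive = the rest.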

Target: Melanocortin receptor 4 (Homo sapiens) (UniProt P32245)
Experiment: MC4R agonists recruiting beta-arrestin, primary screen, cell-based, luminescence, agonist arm of biased-ligand search (AID 540308)
Details: U2OS MC4R beta-arrestin complementation, at 8.9 µM, hits give high values, percent of melanotan II response, DMSO zero

Chain of Melanocortin receptor 4 (Homo sapiens) (P32245 whole entry, looked up): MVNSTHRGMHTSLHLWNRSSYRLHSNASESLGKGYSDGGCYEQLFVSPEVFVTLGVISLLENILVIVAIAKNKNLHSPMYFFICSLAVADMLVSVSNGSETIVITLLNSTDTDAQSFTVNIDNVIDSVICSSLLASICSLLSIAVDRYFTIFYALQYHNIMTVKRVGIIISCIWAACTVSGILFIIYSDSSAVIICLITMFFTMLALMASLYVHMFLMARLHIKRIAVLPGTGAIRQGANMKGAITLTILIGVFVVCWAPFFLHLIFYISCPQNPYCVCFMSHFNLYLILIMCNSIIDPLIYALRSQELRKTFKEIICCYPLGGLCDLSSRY

activation, inactive:
OCCN1CCN(c2ncnc3c2ncn3[C@H]2CN(Cc3ccco3)C[C@@H](CO)O2)CC1 -0.69%
COC(=O)C1=C(O)/C(=C/c2ccc(OCC(=O)Nc3ccccc3)cc2)N=C1C -2.96%
CCOC(=O)CNC(=O)/C=C/c1c(Cl)cccc1Cl -0.83%
CC1(C(=O)NS(=O)(=O)c2ccccc2)CCN1C(=O)Cc1ccc(-c2ccccc2)cc1 (stereo unspecified) -1.08%
CC1(C(=O)NCc2cccc3ccccc23)CCN1Cc1ccc(-c2ccccc2)o1 (stereo unspecified) -1.17%
COc1cccc(CNC(=O)c2cccnc2Sc2ccc(Cl)cc2)c1 0.85%
N#C/C(=C\c1cccnc1)C(=O)Nc1ccc(SC(F)F)cc1 -1.77%
CCn1c(CNC(=O)c2ccco2)nnc1SCC(=O)Nc1cccc(F)c1 2.05%
O=C(COc1ccc2c(c1)CCC2)N1CCN(c2ccc(F)cc2)CC1 0.92%
COc1ccc(NC(=O)c2cc(-c3cc(OC)c(OC)c(OC)c3)nc3ccccc23)c(OC)c1 1.47%
Clc1ccc(-c2cccc3nccn23)cc1 -0.44%
CCNC(=O)C1(C)CCCN1C(=O)c1ccc(N(C)C)cc1 (stereo unspecified) -0.82%
CN(C)CCNC(=O)c1ccc(-c2cn3c(-c4ccc(Oc5ccccc5)cc4)cnc3cn2)cc1 1.4%
COc1ccc(CC(=O)Nc2c(C(N)=O)oc3ccccc23)cc1 -1.72%
COc1ccc(-c2cc3nc(NCCOc4ccccc4)ccn3n2)cc1 4.13%
Cc1ccc2nc(-c3ccc(SCC(=O)Nc4cc(C)on4)nc3)[nH]c2c1 -0.33%
CC1CCN(C(=S)c2ccc(-c3ccc(Cl)cc3Cl)o2)CC1 2.82%
OC(c1ccc(Cl)c(F)c1)c1ncc(-c2ccccc2Cl)[nH]1 (stereo unspecified) 5.44%
Cc1ccc(S(=O)(=O)NCCC(=O)Nc2cccc(S(N)(=O)=O)c2)cc1C -1.36%
CC1(C)CN(CCc2ccccc2)C(=O)[C@H]1CC(=O)Nc1ccc(Br)cc1 1.43%
Cc1c(C(=O)NCC2CC2)sc(=O)n1Cc1cccc(F)c1 1.11%
COc1cc(/C=C/C(=O)OCC(=O)c2ccccc2)cc(OC)c1OC -2.53%
CCCNC(=O)C1(C)CCN1C(=O)C1(c2ccccc2)CC1 (stereo unspecified) 1.14%
COc1ccc(S(=O)(=O)NNC(=O)Nc2ccc(C)cc2)c(OC)c1 0.62%
Cc1ccc(F)c(S(=O)(=O)NC(=O)C2(C)CCN2C(=O)c2ccco2)c1 (stereo unspecified) 0.44%
COc1ccc(-n2nnnc2SCC(=O)NCc2cccs2)cc1 -3.21%
O=C(Nc1nnc(Cc2ccccc2)s1)c1cnccn1 -0.34%
CC1(C(=O)NS(=O)(=O)c2ccccc2)CCN1C(=O)c1ccccc1 (stereo unspecified) -1.65%
CC(OC(=O)c1ccc([N+](=O)[O-])cc1)C(=O)NCC1CCCCC1 (stereo unspecified) -1.32%
CCN(CCN(C)C)C(=O)c1ccc2nc(C)c(N(C)C(=O)CCc3ccccc3)n2c1 0.87%
COC(=O)c1sccc1NN1C(=O)c2ccccc2C1=O 1.29%
CC(=O)c1ccc(N2CCN(C(=O)CCNC(=O)Cn3ccc4ccccc4c3=O)CC2)cc1 2.35%
O=C(NCCCNC(=O)c1ccccc1Cl)c1cnccn1 0.85%
OC[C@@H]1CN(Cc2ccc(F)cc2)C[C@H](n2cnc3c(NC4CCCC4)ncnc32)O1 -2.29%
CC1(C(=O)NS(=O)(=O)c2ccccc2)CCN1C(=O)C/C=C/c1ccccc1 (stereo unspecified) -2.25%
Cc1ccccc1-c1nc(NC(C)C)nc2cc(-c3ccccc3)sc12 -0.61%
Cc1ccc([C@H]2C[C@H](O)[C@@H](n3cc(COC(=O)c4ccccc4)nn3)CN2CC2CCCCC2)cc1 1.06%
CC(=O)Nc1ccc(-c2cn3cccnc3n2)cc1 -2.81%
CCc1nc2c(OCCOc3ccc(F)cc3)cccn2c1N(C)C(=O)c1ccccc1F 0.11%
COc1cc(C2C3=C(CCCC3=O)OC3=C2C(=O)CCC3)ccc1OCC(=O)Nc1ccccc1 -1.3%
COc1cc(NC(=O)c2ccccc2)c(OC)cc1NC(=O)Cc1ccccc1 -1.99%
CN(C)c1cccc(NC(=O)c2ccc(-c3ccc(F)c(F)c3)c3ccoc23)c1 0.91%
CS(=O)(=O)/C(C#N)=C/c1cccn1S(=O)(=O)c1ccc([N+](=O)[O-])cc1 -0.77%
Cc1cc(C(=O)N2CCCC2(C)C(=O)O)c(C)o1 (stereo unspecified) -0.89%
CCCCCC(O)c1cccc(OCc2ccc3ccccc3n2)c1 (stereo unspecified) 8.01%
CCc1ccc(-c2cc(C(=O)NN3CCN(C)CC3)c3ccccc3n2)cc1 -0.59%
O=C(CCC(=O)Nc1ccccc1)N/N=C/c1ccccc1F -0.29%
CC1(C(=O)NS(=O)(=O)c2cccc(OC(F)F)c2)CCN1C(=O)COc1ccc(Cl)cc1 (stereo unspecified) -1.09%
COc1ccccc1C(=O)COC(=O)COc1ccc(C#N)cc1 -0.25%
COC(=O)c1c(C)[nH]c(C(=O)NCCc2ccc(S(N)(=O)=O)cc2)c1C 0.27%
COc1cccc(-c2cnc3c(NC(C)=O)cc(-c4cccc(NC(C)=O)c4)cn23)c1 7.42%
COc1ccc(C(=O)N2CCCCC2c2cc(C(=O)Nc3ccc(F)c(Cl)c3)no2)cc1 (stereo unspecified) 2.26%
CC(=O)Nc1cccc(-c2ccnc3c2CC(C)(C(=O)NCc2ccco2)O3)c1 (stereo unspecified) 0.36%
CC1(C(=O)Nc2cccnc2)Cc2c(-c3ccccc3)ccnc2O1 (stereo unspecified) -1.27%
Cc1ccoc1C(=O)Nc1cccc(Oc2ccccc2)c1 0.82%
CCOC(=O)c1c(C)[nH]c(C(=O)NCCN2CCOCC2)c1C -1.01%
O=C(COC(=O)c1ccccc1)Nc1ccccc1Sc1ccccc1 -0.01%
COc1cc(Cn2c3ccc(NC(=O)CC(C)c4ccccc4)cc3c(=O)n2C)ccc1F (stereo unspecified) 1.46%
COc1cccc(CNc2nc(NCc3cccs3)nc3ccsc23)c1 -1.2%
Cc1ccc(CN2C(=O)CCC2C(=O)NCCCN2CCCCC2C)cc1 (stereo unspecified) -0.33%
CCc1nc2c(OCc3ccc(C(=O)OC)cc3)cccn2c1N(C)C(=O)C(C)C 1.62%
O=C(Nc1ccc(N2CCOCC2)cc1)c1cccc2c(-c3ccc(F)c(F)c3)coc12 3.52%
COc1ccc(C(C)(O)c2nc(-c3ccc(C)c(C)c3)cs2)cc1 (stereo unspecified) 0.79%
CC1(C(=O)NCc2ccc3c(c2)OCO3)CCN1CCc1ccccc1 (stereo unspecified) 1.41%
OC[C@@H]1CN(Cc2cccs2)C[C@H](n2cnc3c(Nc4ccccc4)ncnc32)O1 0.44%
O=C(O)c1cscn1 -0.73%
COC(=O)C(C)Oc1ccc2c(c1)O/C(=C\c1cccc(Br)c1)C2=O (stereo unspecified) 0.36%
COc1ccc(-c2sc3ccc(OC)cc3c2C#Cc2ccccn2)cc1 -2.74%
COc1cccc(CNC(=O)c2nnn(CC(=O)Nc3cc(C)ccc3C)c2N)c1 3.53%
COc1ccc(S(=O)(=O)Nc2ccc3cn[nH]c3c2)cc1[N+](=O)[O-] -0.37%
CC(=O)OC[C@@H]1CN(Cc2ccccc2)C[C@H](n2cnc3c(NCc4ccco4)ncnc32)O1 -2.47%
CCCCCC(=O)N1C[C@H](O)[C@@H](n2cc(COC(=O)c3ccccc3)nn2)C[C@@H]1c1ccc(C)cc1 0.09%
COc1ccc(CCCNC(=O)C2Cc3c(-c4cccc(C(N)=O)c4)ccnc3O2)cc1 (stereo unspecified) -1.12%
CCOC(=O)N/N=C/c1cn(Cc2ccccc2Cl)c2ccccc12 -2.13%
Cn1cc(S(=O)(=O)NC(c2ccccc2)c2ccccc2)c(=O)n(C)c1=O -0.18%

activation, active:
Cc1ccccc1NC(=O)c1ccc(COc2ccc3c(C)cc(=O)oc3c2)cc1 19.5%
CCN(CC)c1ccc(C(=O)N/N=C/c2ccc(N3CCOCC3)cc2)cc1 26.7%
COC(=O)c1sccc1NC(=O)CCC1CCCC1 10.9%
CN(C)CCNC(=O)c1cccc(-c2cnc3c(NC=O)cc(-c4cccc(C(F)(F)F)c4)cn23)c1 13.3%
CCN(c1ccccc1)S(=O)(=O)c1ccc(C(=O)Nc2nccs2)cc1 8.9%
O=C(N/N=C/c1ccc(OC(=O)c2ccccc2Cl)cc1)c1ccc(O)cc1 13.4%
O=C(c1cc2cc(F)ccc2[nH]1)N1CCN(c2ccc(F)cc2)CC1 9.41%
Oc1c(Cl)cc(Cl)c(Cl)c1Cc1c(O)c(Cl)cc(Cl)c1Cl 9.22%
C/C(=N\NC(=O)COc1c(C)cccc1C)c1cccs1 12.1%
COc1ccc(NC(=O)c2cc(-c3ccc(C)o3)nc3ccccc23)cc1 9.46%
Cc1ccc2nc(-c3ccncc3)cc(C(=O)Nc3ccncc3)c2c1 10.5%
CCOC(=O)c1[nH]c2c(c1-c1ccccc1)C(=O)CC(c1ccc(Cl)cc1)C2 (stereo unspecified) 13.1%
COc1ccc(C(CCN(Cc2ccc(OC)c(OC)c2)C(=O)CCl)c2ccccc2)cc1 (stereo unspecified) 22.9%
COc1cccc(CNCCc2c[nH]c3ccccc23)c1OCc1ccccc1F 10.3%
O=C(Cc1ccc(-c2ccccc2)cc1)NC(c1ccccc1)c1ccccc1 9.56%
CCCOc1ccc(C(=O)C(CCC(CNCC)C(=O)c2ccc(OCCC)cc2)CNCC)cc1 (stereo unspecified) 24.6%
